Assay [1] deals with Myc proto-oncogene protein (Homo sapiens) (UniProt P01106). Put plainly: ATG_Myc_CIS: Attagene CIS-FACTORIAL HepG2 Assay for human Myelocytomatosis (Myc) Proto-Oncogene Transcription Factor (AID 2282990). To be noted: HepG2, Attagene cis-reporter transcription factor activity; actives raise or lower the signal. The procedure, abridged: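 Cells of the HepG2 human liver line bear multiple cis-driven reporter transcription units. Reporter mRNA after 24 h exposure is reverse-transcribed, amplified, labelled and resolved by capillary electrophoresis, with gain- or loss-of-signal fitting relative to DMSO.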
Chain of Myc proto-oncogene protein (Homo sapiens) (P01106 whole entry, looked up): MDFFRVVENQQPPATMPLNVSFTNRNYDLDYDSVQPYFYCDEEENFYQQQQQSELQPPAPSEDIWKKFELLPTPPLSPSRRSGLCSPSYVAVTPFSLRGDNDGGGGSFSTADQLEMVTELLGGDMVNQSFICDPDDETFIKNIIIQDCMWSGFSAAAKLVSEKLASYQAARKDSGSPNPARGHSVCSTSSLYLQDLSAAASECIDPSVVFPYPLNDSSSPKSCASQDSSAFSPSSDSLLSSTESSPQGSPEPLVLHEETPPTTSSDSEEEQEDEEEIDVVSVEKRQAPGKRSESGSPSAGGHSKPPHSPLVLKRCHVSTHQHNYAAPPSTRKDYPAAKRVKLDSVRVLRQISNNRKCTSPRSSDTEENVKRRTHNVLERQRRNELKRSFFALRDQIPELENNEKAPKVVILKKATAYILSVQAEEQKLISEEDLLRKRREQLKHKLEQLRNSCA

The nature of assay [2]: ATG_Oct_MLP_CIS: Attagene CIS-FACTORIAL HepG2 Assay for human Octamer-Binding Transcription Factor (Oct) (AID 2282993). To be noted: HepG2 Attagene cis-factorial Oct reporter, mRNA; actives raise or lower the signal. The procedure, abridged: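 HepG2 cells transiently transfected with cis-element-driven reporter transcription units (endogenous TF activity); 24 h compound exposure. Reporter mRNA quantified by RT-PCR, 6-FAM labelling, HpaI digestion and capillary electrophoresis; bidirectional fit versus DMSO baseline.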

For assay [3], the target named is Cellular tumor antigen p53 (Homo sapiens) (UniProt P04637). Put plainly: ATG_p53_CIS: Attagene CIS-FACTORIAL HepG2 Assay for human p53 Transcription Factor (AID 2282994). The settings on record: HepG2 p53 cis-element reporter, Attagene mRNA; actives raise or lower the signal. The procedure, abridged:
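Steps: transfect HepG2 with multiplexed cis reporter constructs; dose chemicals 24 h; extract RNA, reverse-transcribe, PCR-amplify reporter sequences; FAM-label, HpaI-digest, resolve fragments by CE. Activity fitted both directions relative to DMSO.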

The target of assay [4] is human Peroxisome Proliferator-activated Receptor delta (PPARd), PPARD (gene 5467) (UniProt Q03181). Put plainly: ATG_PPARd_TRANS: Attagene TRANS-FACTORIAL HepG2 Assay for human Peroxisome Proliferator-activated Receptor delta (PPARd) (AID 2283002; active = hit-call score of the fitted dose curve at least 0.9, where 1 is the maximum). The procedure, abridged:
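Cell-based TRANS reporter: HepG2, transient MRTU transfection, 24 h exposure. Readout = reporter mRNA (RT-PCR/CE, 6-FAM). Gain-of-signal fit vs DMSO control.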

The target of assay [5] is Retinoic acid receptor alpha (Homo sapiens) (UniProt P10276). Put plainly: ATG_RARa_TRANS: Attagene TRANS-FACTORIAL HepG2 Assay for human Retinoic Acid Receptor alpha (RARa) (AID 2283005; active = hit-call score of the fitted dose curve at least 0.9, where 1 is the maximum). In short, it runs like this:
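Reporter transcripts, measured by RT-PCR with fluorescent labeling and capillary electrophoresis after 24 h dosing, reflect activity of an exogenous human RARa–GAL4 fusion in transiently transfected HepG2. Fitted for increase relative to DMSO.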

Assay [6] addresses Peroxisome proliferator-activated receptor gamma (Homo sapiens) (UniProt P37231). Put plainly: ATG_PPARg_TRANS: Attagene TRANS-FACTORIAL HepG2 Assay for human Peroxisome Proliferator-activated Receptor-gamma (PPARg) (AID 2283007; active = hit-call score of the fitted dose curve at least 0.9, where 1 is the maximum). In short, it runs like this:
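Multiplexed reporter transcription units in HepG2, 24 h dosing, reporter transcripts quantified by fluorescent RT-PCR and capillary electrophoresis. Increase over DMSO scored.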

Assay [7] addresses human RAR-related Orphan Receptor beta (RORb), RORB (gene 6096) (UniProt Q92753). Put plainly: ATG_RORb_TRANS: Attagene TRANS-FACTORIAL HepG2 Assay for human RAR-related Orphan Receptor beta (RORb) (AID 2283010; active = hit-call score of the fitted dose curve at least 0.9, where 1 is the maximum). The procedure, abridged:
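Transfect HepG2 with multiple GAL4-UAS reporter transcription units; dose chemicals for 24 h; isolate RNA, reverse-transcribe and PCR-amplify reporter sequences; label, digest and resolve fragments by capillary electrophoresis; fit increases relative to DMSO.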

Assay [8] in a line: ATG_NRF2_ARE_CIS: Attagene CIS-FACTORIAL HepG2 Assay for human Nuclear Factor Erythroid 2 Related Factor 2 (NFR2) response to Antioxidant Response Elements (ARE) (AID 2282992).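 For AC50: reporter mRNA level measured by RT-PCR and capillary electrophoresis fluorescence.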 To be noted: HepG2 Attagene ARE/NRF2 reporter, transcription factor activity; actives raise or lower the signal. The procedure, abridged: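 Endogenous transcription factor activity in human liver HepG2 cells is tracked via a cis-element-driven reporter within a multiplexed set. mRNA induction is read by RT-PCR and capillary electrophoresis after 24 h, with DMSO as baseline.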

Assay [9] addresses human Peroxisome Proliferator-activated Receptor alpha (PPARa), PPARA (gene 5465) (UniProt Q07869). Put plainly: ATG_PPARa_TRANS: Attagene TRANS-FACTORIAL HepG2 Assay for human Peroxisome Proliferator-activated Receptor alpha (PPARa) (AID 2283001; active = hit-call score of the fitted dose curve at least 0.9, where 1 is the maximum;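 note: potency for gain of reporter signal over DMSO so agonist or activator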). The procedure, abridged: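 Reporter transcripts quantified by RT-PCR plus capillary electrophoresis after 24 h treatment, fitted upward relative to DMSO. Cells: human HepG2 transiently carrying multiple GAL4-UAS reporter units driven by NR-Gal4 chimeras.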

In assay [10] the target is human Retinoic Acid Receptor beta (RARb), RARB (gene 5915) (UniProt P10826). Put plainly: ATG_RARb_TRANS: Attagene TRANS-FACTORIAL HepG2 Assay for human Retinoic Acid Receptor beta (AID 2283004; active = hit-call score of the fitted dose curve at least 0.9, where 1 is the maximum). In short, it runs like this: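 Fluorescent capillary-electrophoresis detection of GAL4-UAS reporter mRNA defines the endpoint, with induction over DMSO-treated wells scored as activity. Transiently transfected human hepatoma HepG2 cells expressing exogenous NR–Gal4 proteins are exposed to test chemicals for 24 h.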
Chain of human Retinoic Acid Receptor beta (RARb), RARB (gene 5915) (P10826 whole entry, looked up, the tested form may be a part): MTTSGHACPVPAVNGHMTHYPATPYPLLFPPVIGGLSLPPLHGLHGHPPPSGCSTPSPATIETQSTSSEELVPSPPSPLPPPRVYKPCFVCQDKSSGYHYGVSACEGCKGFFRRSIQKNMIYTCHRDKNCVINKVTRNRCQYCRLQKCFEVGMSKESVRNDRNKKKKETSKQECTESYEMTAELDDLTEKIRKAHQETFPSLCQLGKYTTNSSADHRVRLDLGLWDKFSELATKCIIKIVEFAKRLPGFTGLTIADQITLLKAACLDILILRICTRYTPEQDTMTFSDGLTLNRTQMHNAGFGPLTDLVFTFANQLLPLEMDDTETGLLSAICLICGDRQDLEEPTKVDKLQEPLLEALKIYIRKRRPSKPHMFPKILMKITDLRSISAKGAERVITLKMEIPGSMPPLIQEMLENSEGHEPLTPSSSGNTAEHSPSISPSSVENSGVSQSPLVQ

The target in assay [11] is Nuclear receptor subfamily 1 group I member 2 (Homo sapiens) (UniProt O75469). Put plainly: ATG_PXR_TRANS: Attagene TRANS-FACTORIAL HepG2 Assay for human Pregnane X Receptor (PXR) (AID 2283008; active = hit-call score of the fitted dose curve at least 0.9, where 1 is the maximum). The procedure, abridged:
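HepG2 transfected (FuGene 6) with GAL4-UAS reporter units + PXR-Gal4 chimera; dosed 24 h. Total RNA → oligo(dT) RT → PCR → 6-FAM primer extension → HpaI cut → CE. Gain-of-signal vs DMSO.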

For assay [12], the target named is human RAR-related Orphan Receptor gamma (RORg), RORC (gene 6097) (UniProt P51449). Put plainly: ATG_RORg_TRANS: Attagene TRANS-FACTORIAL HepG2 Assay for human RAR-related Orphan Receptor gamma (RORg) (AID 2283011; active = hit-call score of the fitted dose curve at least 0.9, where 1 is the maximum). In short, it runs like this:
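Chimeric RORg-Gal4 transactivation in transfected HepG2; 24 h exposure; RT-PCR/capillary electrophoresis readout of reporter mRNA, DMSO baseline.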

Assay [13] can be described thus: ATG_NF_kB_CIS: Attagene CIS-FACTORIAL HepG2 Assay for human Nuclear Factor Kappa B (NF-kB) (AID 2282991). The settings on record: HepG2 Attagene cis-factorial NF-kB reporter mRNA; actives raise or lower the signal. The procedure, abridged:
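HepG2, transient multi-reporter transfection, cis promoter elements (endogenous TFs). 24 h exposure. Total RNA → RT → PCR → 6-FAM label → HpaI → CE. Gain/loss vs DMSO.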

Assay [14] has as its target human Retinoic Acid Receptor gamma (RARg), RARG (gene 5916) (UniProt P13631). Put plainly: ATG_RARg_TRANS: Attagene TRANS-FACTORIAL HepG2 Assay for human Retinoic Acid Receptor gamma (RARg) (AID 2283009; active = hit-call score of the fitted dose curve at least 0.9, where 1 is the maximum). In short, it runs like this:
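TRANS format measured activity of exogenous NR-GAL4 fusion (RARg) in transfected HepG2 liver cells after 24 h dosing. Induced reporter RNA was detected by RT-PCR/capillary electrophoresis fluorescence, analysed in the positive direction against DMSO.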

A short description of assay [15]: BSK_3C_TissueFactor: BioMAP Diversity Plus: 3C Assay for Tissue Factor Biomarker Activity (AID 2282997). To be noted: BioMAP 3C HUVEC, tissue factor biomarker readout; actives raise or lower the signal. In short, it runs like this: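 In this endothelial system, HUVEC are treated for 24 h and Tissue Factor is assessed by ELISA, normalised to DMSO.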
The nature of assay [16]: BSK_3C_uPAR: BioMAP Diversity Plus: 3C Assay for Urokinase-type plasminogen activator receptor (uPAR) Biomarker Activity (AID 2282998). The settings on record: BioMAP 3C HUVEC, uPAR biomarker ELISA; actives raise or lower the signal. In short, it runs like this:
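Primary human umbilical vein endothelial cells, 3C system; surface uPAR measured by ELISA 24 h after dosing. Cytotoxicity via SRB total protein in parallel cultures; bidirectional fit against DMSO.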

Assay [17] in a line: BSK_3C_VCAM1: BioMAP Diversity Plus: 3C Assay for Vascular cell adhesion molecule 1 (VCAM1) Biomarker Activity (AID 2282999). The settings on record: BioMAP 3C HUVEC, VCAM1 ELISA, cytokine-stimulated; actives raise or lower the signal. The procedure, abridged: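 Activity fitted in both directions relative to DMSO, with ELISA measurement of the surface marker on primary HUVEC (3C) at 24 h post-treatment; parallel SRB staining (0.1% SRB, TCA-fixed, 560 nm) flagged overt cytotoxicity.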
On the technique in general: In an ELISA, binding on a coated surface is turned into a signal by an enzyme label.

Assay [18] can be described thus: BSK_4H_Eotaxin3: BioMAP Diversity Plus: 4H Assay for Eotaxin 3 Biomarker Activity (AID 2283000).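 For outcome: CCL26 protein level quantified by ELISA in parallel with SRB cytotoxicity check.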 The settings on record: primary human endothelial cells (HUVEC); actives raise or lower the signal. In short, it runs like this: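 ELISA quantitation of CCL26 (Eotaxin-3) protein from chemically dosed human vascular endothelial cells at 24 h; increases and decreases both scored relative to DMSO-treated baseline.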

Read-out in assay [19]: Intercellular Adhesion Molecule 1 (ICAM1), ICAM1 (gene 3383)
Put plainly: BSK_3C_ICAM1: BioMAP Diversity Plus: 3C Assay for Intercellular Adhesion Molecule 1 (ICAM1) Biomarker Activity (AID 2283003). The settings on record: primary human endothelial cells (HUVEC); actives raise or lower the signal. The procedure, abridged: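 Chemicals are dosed onto primary human umbilical vein endothelium (3C system). After 24 h, ICAM-1 is measured by ELISA, and responses are fitted bidirectionally relative to DMSO.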

Assay [20] in a line: BSK_3C_Proliferation: Cell Proliferation Assessment in the BioMAP Diversity Plus: 3C Assay (AID 2283006).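 For AC50: potency may reflect either rise or fall in cell number versus DMSO.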 The settings on record: primary human endothelial cells (HUVEC). The procedure, abridged: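 Cells (human umbilical vein endothelial, sub-confluent) receive test chemical; after 48 h they are fixed in 10% trichloroacetic acid, stained with 0.1% SRB and read at 560 nm. Activity is referenced to DMSO, fitting increases and decreases.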

We go through seven compounds from PubChem BioAssay (EPA / NIEHS).

Results filed as inconclusive are left out. Calls of active or inactive are those of the source. Rule for the calls, unless noted: active = hit-call score of the fitted dose curve at least 0.9, where 1 is the maximum; inactive = score below 0.9.

Chain of Nuclear receptor subfamily 1 group I member 2 (Homo sapiens) (O75469 whole entry, looked up, the tested form may be a part): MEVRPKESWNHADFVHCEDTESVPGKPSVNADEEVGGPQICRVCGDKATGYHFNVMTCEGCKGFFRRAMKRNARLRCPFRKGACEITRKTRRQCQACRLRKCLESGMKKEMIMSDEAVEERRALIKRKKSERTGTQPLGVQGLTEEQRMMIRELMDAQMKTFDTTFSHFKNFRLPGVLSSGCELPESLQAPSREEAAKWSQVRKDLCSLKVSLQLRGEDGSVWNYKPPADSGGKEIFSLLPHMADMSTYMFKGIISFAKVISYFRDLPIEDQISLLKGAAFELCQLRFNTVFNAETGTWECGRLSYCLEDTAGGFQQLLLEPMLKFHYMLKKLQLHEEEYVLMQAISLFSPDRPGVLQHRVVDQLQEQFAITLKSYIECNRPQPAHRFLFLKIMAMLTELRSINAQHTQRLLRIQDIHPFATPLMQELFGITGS
Chain of Retinoic acid receptor alpha (Homo sapiens) (P10276 whole entry, looked up, the tested form may be a part): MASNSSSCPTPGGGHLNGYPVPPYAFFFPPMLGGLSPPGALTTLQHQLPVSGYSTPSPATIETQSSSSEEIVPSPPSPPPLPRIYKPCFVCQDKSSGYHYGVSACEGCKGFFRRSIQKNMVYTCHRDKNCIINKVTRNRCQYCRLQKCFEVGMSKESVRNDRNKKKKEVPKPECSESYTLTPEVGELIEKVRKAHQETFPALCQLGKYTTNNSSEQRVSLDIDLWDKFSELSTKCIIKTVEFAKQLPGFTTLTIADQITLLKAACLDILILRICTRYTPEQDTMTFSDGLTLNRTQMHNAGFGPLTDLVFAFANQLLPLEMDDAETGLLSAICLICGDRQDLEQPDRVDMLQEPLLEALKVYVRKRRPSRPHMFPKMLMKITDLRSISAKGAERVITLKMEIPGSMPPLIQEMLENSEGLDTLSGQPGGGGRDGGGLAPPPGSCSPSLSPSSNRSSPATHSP
Chain of human Peroxisome Proliferator-activated Receptor delta (PPARd), PPARD (gene 5467) (Q03181 whole entry, looked up): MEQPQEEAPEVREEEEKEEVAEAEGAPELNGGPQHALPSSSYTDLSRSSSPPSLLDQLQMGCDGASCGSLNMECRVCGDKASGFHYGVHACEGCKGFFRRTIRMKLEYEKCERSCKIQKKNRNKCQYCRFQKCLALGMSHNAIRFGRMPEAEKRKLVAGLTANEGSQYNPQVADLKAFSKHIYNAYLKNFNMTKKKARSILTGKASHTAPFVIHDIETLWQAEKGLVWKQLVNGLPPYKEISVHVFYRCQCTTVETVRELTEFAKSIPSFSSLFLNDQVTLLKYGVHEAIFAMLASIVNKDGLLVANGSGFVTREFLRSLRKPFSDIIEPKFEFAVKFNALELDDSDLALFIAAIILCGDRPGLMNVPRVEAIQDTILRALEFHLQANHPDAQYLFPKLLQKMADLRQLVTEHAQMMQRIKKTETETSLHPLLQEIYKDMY
Chain of human RAR-related Orphan Receptor beta (RORb), RORB (gene 6096) (Q92753 whole entry, looked up, the tested form may be a part): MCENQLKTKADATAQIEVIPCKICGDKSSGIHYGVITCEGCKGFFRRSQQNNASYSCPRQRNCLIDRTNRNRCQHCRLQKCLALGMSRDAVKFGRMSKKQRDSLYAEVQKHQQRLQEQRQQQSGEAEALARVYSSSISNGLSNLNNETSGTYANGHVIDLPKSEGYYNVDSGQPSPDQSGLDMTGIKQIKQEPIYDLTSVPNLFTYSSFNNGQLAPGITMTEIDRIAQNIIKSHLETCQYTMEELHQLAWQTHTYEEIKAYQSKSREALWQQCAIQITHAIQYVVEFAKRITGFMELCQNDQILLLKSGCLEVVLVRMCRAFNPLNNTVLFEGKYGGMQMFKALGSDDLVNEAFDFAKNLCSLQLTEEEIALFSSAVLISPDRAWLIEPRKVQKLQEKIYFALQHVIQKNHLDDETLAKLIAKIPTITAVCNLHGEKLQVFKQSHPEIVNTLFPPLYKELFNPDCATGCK
Chain of Peroxisome proliferator-activated receptor gamma (Homo sapiens) (P37231 whole entry, looked up): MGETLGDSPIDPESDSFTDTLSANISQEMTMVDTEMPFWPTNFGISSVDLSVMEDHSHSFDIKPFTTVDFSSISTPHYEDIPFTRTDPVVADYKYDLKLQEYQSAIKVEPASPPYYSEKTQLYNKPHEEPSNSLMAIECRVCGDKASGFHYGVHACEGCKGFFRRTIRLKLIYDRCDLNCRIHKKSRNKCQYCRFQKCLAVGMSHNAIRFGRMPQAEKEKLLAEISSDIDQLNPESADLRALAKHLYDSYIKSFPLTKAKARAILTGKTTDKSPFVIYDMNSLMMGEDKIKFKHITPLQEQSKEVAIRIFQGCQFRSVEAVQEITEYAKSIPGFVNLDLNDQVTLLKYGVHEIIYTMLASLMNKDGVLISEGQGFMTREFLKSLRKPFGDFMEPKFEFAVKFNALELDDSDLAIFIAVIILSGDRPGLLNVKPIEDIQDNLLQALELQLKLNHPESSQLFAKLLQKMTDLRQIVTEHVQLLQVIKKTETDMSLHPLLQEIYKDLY
Chain of Cellular tumor antigen p53 (Homo sapiens) (P04637 whole entry, looked up, the tested form may be a part): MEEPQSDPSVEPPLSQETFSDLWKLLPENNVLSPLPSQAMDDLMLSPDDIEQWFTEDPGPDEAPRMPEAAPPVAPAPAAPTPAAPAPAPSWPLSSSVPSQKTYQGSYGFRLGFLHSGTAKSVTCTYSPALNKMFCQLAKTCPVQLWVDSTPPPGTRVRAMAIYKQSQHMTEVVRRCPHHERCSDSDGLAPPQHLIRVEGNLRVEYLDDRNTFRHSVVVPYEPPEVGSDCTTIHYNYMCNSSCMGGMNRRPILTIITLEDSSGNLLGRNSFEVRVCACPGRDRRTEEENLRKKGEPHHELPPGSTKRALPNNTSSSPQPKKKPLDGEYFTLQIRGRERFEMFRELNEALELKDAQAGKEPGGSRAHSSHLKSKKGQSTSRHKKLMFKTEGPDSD
Chain of human Retinoic Acid Receptor gamma (RARg), RARG (gene 5916) (P13631 whole entry, looked up, the tested form may be a part): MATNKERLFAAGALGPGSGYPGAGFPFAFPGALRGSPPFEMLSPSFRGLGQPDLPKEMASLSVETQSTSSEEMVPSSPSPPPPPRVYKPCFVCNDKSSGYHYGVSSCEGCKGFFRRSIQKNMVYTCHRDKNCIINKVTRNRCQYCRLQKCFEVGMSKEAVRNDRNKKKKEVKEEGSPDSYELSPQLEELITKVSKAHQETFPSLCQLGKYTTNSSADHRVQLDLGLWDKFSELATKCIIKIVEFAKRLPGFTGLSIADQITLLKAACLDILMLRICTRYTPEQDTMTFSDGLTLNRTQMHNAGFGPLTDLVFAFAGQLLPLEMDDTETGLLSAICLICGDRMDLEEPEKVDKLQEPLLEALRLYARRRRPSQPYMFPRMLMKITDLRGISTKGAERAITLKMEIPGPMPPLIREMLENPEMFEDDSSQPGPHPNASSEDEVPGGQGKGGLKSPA
Chain of human Peroxisome Proliferator-activated Receptor alpha (PPARa), PPARA (gene 5465) (Q07869 whole entry, looked up, the tested form may be a part): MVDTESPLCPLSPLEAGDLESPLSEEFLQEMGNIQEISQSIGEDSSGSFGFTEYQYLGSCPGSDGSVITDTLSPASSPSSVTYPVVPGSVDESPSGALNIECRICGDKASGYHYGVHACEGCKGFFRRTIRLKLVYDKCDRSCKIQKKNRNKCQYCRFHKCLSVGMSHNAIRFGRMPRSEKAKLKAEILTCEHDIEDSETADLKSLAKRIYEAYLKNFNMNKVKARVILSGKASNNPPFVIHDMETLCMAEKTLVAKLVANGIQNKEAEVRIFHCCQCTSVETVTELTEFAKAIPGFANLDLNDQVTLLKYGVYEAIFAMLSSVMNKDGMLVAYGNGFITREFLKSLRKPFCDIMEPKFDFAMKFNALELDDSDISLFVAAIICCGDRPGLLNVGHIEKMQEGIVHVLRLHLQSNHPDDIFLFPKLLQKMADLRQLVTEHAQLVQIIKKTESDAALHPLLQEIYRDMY

For `O=c1[nH]c(=O)c2cn[nH]c2[nH]1`, the compound was called inactive in assay [1], in assay [2], in assay [3], in [4], in [5] and in assay [6]. The outcome in assay [7] was inactive.

Take `CCCCCCCC/C=C\CCCCCCCC(=O)OCC`: the result in assay [1], in [8], in assay [2], in assay [4], in [10] and in assay [11] was inactive. In addition, the compound was called inactive in assay [7]. Also, the AC50 in assay [9] was 45.1 µM (active); in [6], 50.5 µM (active).

Turning to `COc1ccccc1[N+](=O)[O-]`, the compound was classed as inactive in assay [8], in assay [2], in assay [11] and in [12].

For `CCCCCCC(C)Nc1ccc(Nc2ccccc2)cc1` (stereo not given), the call in assay [13] and in assay [4] was inactive. Besides, the AC50 in assay [8] was 24.1 µM (active); in assay [6], 11.7 µM (active); in [11], 1.53 µM (active).

Take `CCCCCCCCCCCCS(=O)(=O)Cl`: the compound was classed as inactive in assay [13], in [8], in assay [2], in assay [3], in [4] and in assay [5]. The outcome in [14] was inactive. In addition, the AC50 in [6] was 25 µM (active).

As to `C1=CC2C3C=CC(C3)C2C1` (stereo not given), the call in assay [13], in [8], in [3], in [15], in assay [16] and in assay [17] was inactive. For the same compound, the outcome in assay [18], in assay [19], in assay [5], in assay [20], in assay [6] and in assay [11] was inactive. The call in [14] and in [7] was inactive.

For the compound `CC(C)(C)CC(C)(C)c1ccc(OCCOCC[N+](C)(C)Cc2ccccc2)cc1`, the call in assay [13], in [2], in assay [4], in assay [10] and in [6] was inactive. Besides, the half-maximal activity concentration (AC50) is 6.71 µM (active) in assay [8]; 8.35 µM (active) in assay [3]; 7.26 µM (active) in assay [15]; 5 µM (active) in assay [16]; 7.65 µM (active) in assay [17]; 7.69 µM (active) in [18]. Further, the figures for the half-maximal activity concentration (AC50) in [19] and in assay [20] were 8.87 µM (active) and 7.08 µM (active), respectively.

For orientation: AC50 means the midpoint of the concentration-response curve, whichever way the signal moves.
